Measured values: PubChem BioAssay (EPA / NIEHS)
Calls of active or inactive are those of the source. Rule for the calls: active = hit-call score of the fitted dose curve at least 0.9, where 1 is the maximum; inactive = score below 0.9.

The compounds below were run on growth arrest and DNA damage 45 (GADD45A), GADD45A (gene 1647) (assay: LTEA_HepaRG_GADD45A: Life Technologies and Expression Analysis (LTEA) Assay for growth arrest and DNA damage 45 (GADD45A) using HepaRG (AID 2283458)). Conditions: mRNA level, 48 h; actives raise or lower the signal.
Method: LTEA_HepaRG is a cell based, multiplexed-readout assay that uses HepaRG, a human liver cell line, with measurements taken at 48 hours after chemical dosing on a 96-well plate.LTEA_HepaRG_GADD45A is one of 102 assay component(s) measured in the LTEA HepaRG cell culture assay. It is a marker of Oxidative Stress.Data from the assay component LTEA_HepaRG_GADD45A was analyzed into 1 endpoint. This assay endpoint, LTEA_HepaRG_GADD45A, was analyzed with bidirectional fitting relative to DMSO as the negative control and baseline of activity. Using a type of inducible reporter, measures of mRNA induction for gain or loss-of-signal activity can be used to understand regulation of transcription factor activity. To generalize the intended target to other relatable targets, this assay endpoint is annotated to the cell cycle intended target family, where the subfamily is Oxidative Stress.
A total of 1060 chemcials from the ToxCast library were tested in eight-point concentration-response experiments. Cell culture and cytotoxicity assays were conducted at Thermo Fisher Scientific's Custom Services facility (Madison, WI). A single lot of human HepaRG cells (Thermo Fisher Scientific, Frederick, MD) was used for the cell culture experiments. 96-well format collagen type I coated plates of human HepaRG cells were prepared using established methods. Briefly, cryopreserved HepaRG cells were thawed, plated at a density of approximately 100,000 cells/well in HepaRG Thaw, Plate, and General Purpose media (HPRG770, Thermo Fisher Scientific), and incubated for 48 hours. 0.5% DMSO was selected as vehicle control to balance the requisite need of DMSO in HepaRG cultures to maintain differentiation (for example, baseline metabolism, proportions of hepatocytes vs. cholangiocytes), while enabling further hepatic receptor pathway activation (for example, PXR and CAR) in response to chemical exposure. 48 hours after plating, the culture medium was replaced with HepaRG Serum-Free Incudtion Media. Cells were exposed to each test chemical in duplicate and maintained in CO2 incubators for another 48 hours. Chemical plates were thawed to room temperature and 200x concentrations of treatment groups were prepared. 8-point conentration-reponse curves were made with the highest exposure at 100 uM, followed by half-log dilutions, all in 0.5% DMSO. Each test plate contained variouse controls, induction positive controls (1mM phenobarbital), cytotoxicity positive controls ([…] aflatoxin B1), vehicle controls (0.5% DMSO), and total lysis controls (0.5% DMSO). Cell morphology images were taken using an Essen IncuCyte FLR automated microscope, with six 96-well plates imaged in about 24 minutes. Images were captured and exported and JPEG files. Spent culture media was transfered to black-well plates for the LDH assay, and remaining media was sorted at -80 C for later use. Cells were treated with RLT buffer and frozen until shipped for gene expression analysis. Total RNA was isolated from the cell suspension in 75 uL of Buffer RLT (Qiagen, Germantown, MD 20874) by Quintiles/Expression Analysis (Durham, NC) using a custom isolation procedure. Total RNA from each plate well was transferred to a preamplification plate. Fluidigm's 96.96 Dynamic ArrayTM (Fluidigm, Amsterdam, the Netherlands) technology was used for gene expression analyses by quantitative reverse transcription polymerase chain reaction (qRT-PCR, performed by Quintiles/Expression Analysis, Durham, NC)89. Standard TaqManTM Assays (Applied Biosystems/ThermoFisher Scientific, Foster City, CA) were used to assess the expression of 93 genes selected based on their selectivity and sensitivity to important hepatic receptors known to be modulated by environmental chemicals; importance in human hepatocyte functionality; and hepatotoxicity. […]

SMILES	outcome	AC50
Cc1cc(C)nc(Nc2ccccc2)n1	inactive	–
Nc1cnn(-c2ccccc2)c(=O)c1Cl	inactive	–
O=C(Nc1ccccc1-c1ccc(Cl)cc1)c1cccnc1Cl	inactive	–
CCN(CC)c1nc(C)cc(OP(=S)(OC)OC)n1	inactive	–
Nc1c(Cl)c(F)nc(OCC(=O)O)c1Cl	inactive	–
Cc1nc(N(C)C)nc(OC(=O)N(C)C)c1C	inactive	–
CC1(C)C(C=C(Cl)Cl)C1C(=O)OC(C#N)c1cccc(Oc2ccccc2)c1 (stereo not given)	inactive	–
O=c1n(Cl)c(=O)n(Cl)c(=O)n1Cl	inactive	–
COc1cc(OC)nc(NC(=O)NS(=O)(=O)c2ncccc2OCC(F)(F)F)n1	–	50 µM (active)
COCC(C)N(C(=O)CCl)c1c(C)csc1C (stereo not given)	inactive	–
COCC(=O)N(c1c(C)cccc1C)C(C)C(=O)OC (stereo not given)	inactive	–
Clc1cccc(C(Cl)(Cl)Cl)n1	–	89.4 µM (active)
COP(=S)(OC)SCn1nnc2ccccc2c1=O	inactive	–
CN=C=S	inactive	–
CC(C)(C)C(=O)C(Oc1ccc(Cl)cc1)n1cncn1 (stereo not given)	inactive	–
CC(C)=CC1C(C(=O)OCc2coc(Cc3ccccc3)c2)C1(C)C (stereo not given)	inactive	–
Cc1ccc(N=CN(C)C=Nc2ccc(C)cc2C)c(C)c1	inactive	–
C=C(C)CN(CC)c1c([N+](=O)[O-])cc(C(F)(F)F)cc1[N+](=O)[O-]	inactive	–
CNC(=O)N(C)c1nnc(C(C)(C)C)s1	inactive	–
CCOP(=O)(OCC)Oc1nc(Cl)c(Cl)cc1Cl	inactive	–

SMILES	outcome	AC50
CCNC(=O)NC(=O)C(C#N)=NOC	–	0.361 µM (active)
CCOC(=O)C(C)OC(=O)c1cc(Oc2ccc(C(F)(F)F)cc2Cl)ccc1[N+](=O)[O-] (stereo not given)	–	50 µM (active)
COC(=O)N(C(=O)N1CO[C@@]2(C(=O)OC)Cc3cc(Cl)ccc3C2=N1)c1ccc(OC(F)(F)F)cc1	inactive	–
COP(=O)(OC)O/C(C)=C/C(=O)N(C)C	inactive	–
COP(=S)(OC)Oc1ccc([N+](=O)[O-])c(C)c1	inactive	–
CS(=O)(=O)c1cc(C(F)(F)F)ccc1C(=O)c1cnoc1C1CC1	inactive	–
CCCCOCN(C(=O)CCl)c1c(CC)cccc1CC	inactive	–
N#CN=C1SCCN1Cc1ccc(Cl)nc1	inactive	–
N#Cc1c(Cl)cccc1Cl	inactive	–
N#Cc1c[nH]cc1-c1cccc2c1OC(F)(F)O2	inactive	–
OC(c1ccc(Cl)cc1)(c1ccc(Cl)cc1)C(Cl)(Cl)Cl	inactive	–
CC(C)N1C(=O)N(c2ccccc2)CSC1=NC(C)(C)C	–	81.2 µM (active)
C=CCOC(=O)C(C)(C)OC(=O)c1cc(-n2c(=O)cc(C(F)(F)F)n(C)c2=O)ccc1Cl	inactive	–
CCCCC(C#N)(Cn1cncn1)c1ccc(Cl)cc1 (stereo not given)	inactive	–
CCSC(=O)N1CCCCCC1	inactive	–
Clc1nc(Cl)nc(Nc2ccccc2Cl)n1	inactive	–
CCCN(CC)CC1COC2(CCC(C(C)(C)C)CC2)O1 (stereo not given)	inactive	–
CCN(CC)C(=O)C(C)Oc1cccc2ccccc12 (stereo not given)	inactive	–
CCOc1nc(C(Cl)(Cl)Cl)ns1	–	1.49 µM (active)
CC1(C)C(C(=O)OC(C#N)c2cccc(Oc3ccccc3)c2)C1(C)C (stereo not given)	inactive	–
